Results filed as inconclusive are left out. Where a call stands in place of a potency, no number is given. Active and inactive are the calls of the source. Calls come from the whole dose curve; as a rule, active = well fitted curve in the direction sought with a large enough effect; inconclusive = small, poorly fitted or top-dose-only effect, or another doubt; inactive = no such curve, though single readings can be large; an effect the other way counts as inactive or inconclusive.
Molecular target: Tyrosine-protein phosphatase non-receptor type substrate 1 (Homo sapiens) + Leukocyte surface antigen CD47 (Homo sapiens) (UniProt P78324+Q08722)
Test: CD47-SIRPalpha protein protein interaction - Alpha assay qHTS validation (AID 1347059);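 note: bead proximity luminescence from CD47 binding SIRPalpha after compound preincubation with SIRPalpha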; note: potency is the fitted concentration of half-maximal effect
Details: AlphaScreen CD47-His/biotin-SIRPalpha binding, LOPAC; series mostly up to 38.3 µM
Summary of the method: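 Binding is measured by AlphaScreen proximity: Ni-NTA acceptor beads capture His-CD47, streptavidin donor beads capture biotin-SIRPalpha. Each of three additions (SIRPalpha with compound, CD47, beads) incubates 30 min at room temperature protected from light.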

Chain of Tyrosine-protein phosphatase non-receptor type substrate 1 (Homo sapiens) + Leukocyte surface antigen CD47 (Homo sapiens) (P78324 whole entry, looked up): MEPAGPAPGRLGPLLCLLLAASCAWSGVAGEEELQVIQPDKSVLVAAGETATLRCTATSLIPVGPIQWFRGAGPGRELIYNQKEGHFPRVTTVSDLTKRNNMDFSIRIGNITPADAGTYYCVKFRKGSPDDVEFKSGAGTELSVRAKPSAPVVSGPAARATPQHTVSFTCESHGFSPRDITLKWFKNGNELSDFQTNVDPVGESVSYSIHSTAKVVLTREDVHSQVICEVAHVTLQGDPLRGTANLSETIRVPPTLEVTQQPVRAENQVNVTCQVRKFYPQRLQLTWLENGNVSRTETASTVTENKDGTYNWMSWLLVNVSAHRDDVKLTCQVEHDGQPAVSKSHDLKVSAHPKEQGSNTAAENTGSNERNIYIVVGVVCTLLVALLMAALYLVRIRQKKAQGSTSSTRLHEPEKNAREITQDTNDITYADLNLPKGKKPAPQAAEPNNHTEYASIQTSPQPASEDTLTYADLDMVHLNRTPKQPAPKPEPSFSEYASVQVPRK
Chain of Tyrosine-protein phosphatase non-receptor type substrate 1 (Homo sapiens) + Leukocyte surface antigen CD47 (Homo sapiens) (Q08722 whole entry, looked up): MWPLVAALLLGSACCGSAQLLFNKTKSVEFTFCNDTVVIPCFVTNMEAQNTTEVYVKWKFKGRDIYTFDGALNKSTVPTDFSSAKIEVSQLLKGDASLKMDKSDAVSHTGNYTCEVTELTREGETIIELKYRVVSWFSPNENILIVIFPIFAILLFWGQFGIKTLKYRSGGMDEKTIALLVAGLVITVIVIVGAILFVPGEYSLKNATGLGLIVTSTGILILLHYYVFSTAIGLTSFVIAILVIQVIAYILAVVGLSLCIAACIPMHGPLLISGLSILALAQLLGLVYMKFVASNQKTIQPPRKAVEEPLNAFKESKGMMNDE

SMILES | Potency
CC(C)(C)OC(=O)NC1[C@H]2CNC[C@@H]12 (stereo not given in full) | inactive
CC(C)NP(=O)(NC(C)C)OP(=O)(NC(C)C)NC(C)C | inactive
CN1C2CCC1CC(OC(c1ccccc1)c1ccccc1N)C2 (stereo not given) | inactive
C=CCN1C[C@@H](C)N([C@H](c2ccc(C(=O)N(CC)CC)cc2)c2cccc(OC)c2)C[C@@H]1C | inactive
Ic1ccccc1CNC1C2CCN(CC2)C1C(c1ccccc1)c1ccccc1 (stereo not given) | inactive
NCCCP(=O)(O)O | inactive
O=[N+]([O-])c1ccc2nc(N3CCNCC3)ccc2c1 | inactive
NC(Cc1cc(O)c(O)cc1O)C(=O)O (stereo not given) | 927 nM (active)
O=[N+]([O-])c1cc(O)c(O)c([N+](=O)[O-])c1 | inactive
CC1(C(=O)O)C2CCC(O2)C1(C)C(=O)O (stereo not given) | inactive
NCCc1c[nH]c2ccc(C(N)=O)cc12 | inactive
CC(Cc1ccc(OCC(=O)O)cc1)NCC(O)c1cccc(Cl)c1 (stereo not given) | inactive
CC(C)(C)c1o[nH]c(=O)c1CC(N)C(=O)O (stereo not given) | inactive
C[C@H]1C2Cc3ccc(O)cc3[C@@]1(C)CCN2CC1CC1 | inactive
OC1CCCCC1N1CCC(c2ccccc2)CC1 (stereo not given) | inactive
CNc1ccc2oc(C[C@H]3O[C@@]4(CC[C@H]3C)O[C@H]([C@H](C)C(=O)c3ccc[nH]3)[C@H](C)C[C@H]4C)nc2c1C(=O)O | inactive
CC12NC(Cc3ccccc31)c1ccccc12 (stereo not given) | inactive
O=c1ccc2[nH]cc(C3=CCNCC3)c2[nH]1 | inactive
N=C(N)c1ccc(CS(=O)(=O)F)cc1 | inactive

SMILES | Potency
Clc1cc(I)cc(Cl)c1NC1=NCCN1 | inactive
C[C@]12Cc3cn4c(nc3C=C1CCC1C2CC[C@@]2(C)[C@H]1CC[C@@]2(O)C#N)nc1ccccc14 (stereo not given in full) | inactive
CC(=O)OCC1=C(C(=O)O)N2C(=O)[C@@H](NC(=O)CCC[C@@H](N)C(=O)O)[C@H]2SC1 | 414 nM (active)
O=C1/C(=C/c2ccccc2)C[C@@]2(O)[C@H]3Cc4ccc(O)c5c4[C@@]2(CCN3CC2CC2)[C@H]1O5 | inactive
CCCN(CCC)[C@H]1CCc2c(F)ccc(O)c2C1 | inactive
O=C(NC1CN2CCC1CC2)c1cc2ccoc2cn1 (stereo not given) | inactive
CN1CCc2cc(O)cc3c2[C@H]1Cc1ccc(O)c(O)c1-3 | inactive
Cc1sc2ccccc2c1CC1=NCCN1 | inactive
CC(C)(C)c1cc(C=C(C#N)C#N)cc(C(C)(C)C)c1O | inactive
CCn1cnc2c(Nc3cccc(Cl)c3)nc(N[C@@H]3CCCC[C@@H]3N)nc21 | inactive
CCOC(=O)c1ncn2c1[C@@H]1CCCN1C(=O)c1cc(OC)ccc1-2 | inactive
CC(=O)c1c(O)c(C)c(O)c(Cc2c(O)c3c(c(C(=O)/C=C/c4ccccc4)c2O)OC(C)(C)C=C3)c1O | 16500 nM (active)
CN1CC[C@@]2(C)c3cc(OC(=O)Nc4ccccc4)ccc3N(C)[C@@H]12 | inactive
Nc1ccc(CCN2CCN(c3cccc(C(F)(F)F)c3)CC2)cc1 | inactive
Nc1cc2c(ncn2CCOCP(=O)(O)O)c(=O)[nH]1 | inactive
COc1ccc2[nH]cc(CCN)c2c1 | inactive
Oc1ccc2c3c1O[C@H]1c4[nH]c5ccccc5c4C[C@@]4(O)C(C2)N(CC2CC2)CCC314 (stereo not given in full) | inactive
CC(C)(O)[C@@H]1C2OC(=O)[C@@H]1[C@]1(O)C[C@H]3O[C@]34C(=O)O[C@H]2[C@]14C (tested in a mixture with another compound) | inactive
CN1CC[C@@]2(C)c3cc(O)ccc3N(C)C12 (stereo not given in full) | inactive

Molecular target: Parathyroid hormone/parathyroid hormone-related peptide receptor (Homo sapiens) (UniProt Q03431)
Test: qHTS for PTHR1 Agonists: Optimization Screen against the NCGC LOPAC library (AID 1347079);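 note: GloSensor cAMP luminescence in HEK-293 GP2 cells expressing human PTHR1 with IBMX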
Details: HEK293 GP2 PTHR1 GloSensor cAMP luminescence, 1 h; series mostly up to 57.1 µM
Summary of the method: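 Agonist readout: GloSensor cAMP luminescence, read after 15 min at room temperature. HEK-293-derived GP2 line carries PTHR1; compounds tested as a titration for 1 hr at 37C in presence of IBMX. M-PTH (1-15) served as control.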

Chain of Parathyroid hormone/parathyroid hormone-related peptide receptor (Homo sapiens) (Q03431 whole entry, looked up): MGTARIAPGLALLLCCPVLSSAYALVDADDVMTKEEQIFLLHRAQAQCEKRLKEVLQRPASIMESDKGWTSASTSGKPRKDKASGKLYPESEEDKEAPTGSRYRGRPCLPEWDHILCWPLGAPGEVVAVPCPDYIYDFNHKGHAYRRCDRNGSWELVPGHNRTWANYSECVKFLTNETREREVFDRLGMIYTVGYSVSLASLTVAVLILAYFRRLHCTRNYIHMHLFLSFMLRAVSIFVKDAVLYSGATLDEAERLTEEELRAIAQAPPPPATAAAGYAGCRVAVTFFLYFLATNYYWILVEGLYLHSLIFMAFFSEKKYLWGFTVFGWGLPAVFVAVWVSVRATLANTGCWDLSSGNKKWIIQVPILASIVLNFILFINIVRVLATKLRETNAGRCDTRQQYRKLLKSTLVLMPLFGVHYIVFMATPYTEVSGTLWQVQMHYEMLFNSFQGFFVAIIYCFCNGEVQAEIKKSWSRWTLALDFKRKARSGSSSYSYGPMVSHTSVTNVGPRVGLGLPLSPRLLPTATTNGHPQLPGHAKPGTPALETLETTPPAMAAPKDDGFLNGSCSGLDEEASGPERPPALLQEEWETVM

SMILES | Potency
CC(C)NP(=O)(NC(C)C)OP(=O)(NC(C)C)NC(C)C | inactive
CN1C2CCC1CC(OC(c1ccccc1)c1ccccc1N)C2 (stereo not given) | inactive
C=CCN1C[C@@H](C)N([C@H](c2ccc(C(=O)N(CC)CC)cc2)c2cccc(OC)c2)C[C@@H]1C | inactive
Ic1ccccc1CNC1C2CCN(CC2)C1C(c1ccccc1)c1ccccc1 (stereo not given) | inactive
NCCCP(=O)(O)O | inactive
O=[N+]([O-])c1ccc2nc(N3CCNCC3)ccc2c1 | inactive
NC(Cc1cc(O)c(O)cc1O)C(=O)O (stereo not given) | inactive
O=[N+]([O-])c1cc(O)c(O)c([N+](=O)[O-])c1 | inactive
CC1(C(=O)O)C2CCC(O2)C1(C)C(=O)O (stereo not given) | inactive
NCCc1c[nH]c2ccc(C(N)=O)cc12 | inactive
CC(Cc1ccc(OCC(=O)O)cc1)NCC(O)c1cccc(Cl)c1 (stereo not given) | inactive
CC(C)(C)c1o[nH]c(=O)c1CC(N)C(=O)O (stereo not given) | inactive
OC1CCCCC1N1CCC(c2ccccc2)CC1 (stereo not given) | inactive
CNc1ccc2oc(C[C@H]3O[C@@]4(CC[C@H]3C)O[C@H]([C@H](C)C(=O)c3ccc[nH]3)[C@H](C)C[C@H]4C)nc2c1C(=O)O | inactive
CC12NC(Cc3ccccc31)c1ccccc12 (stereo not given) | inactive
N=C(N)c1ccc(CS(=O)(=O)F)cc1 | inactive

SMILES | Potency
Clc1cc(I)cc(Cl)c1NC1=NCCN1 | inactive
C[C@]12Cc3cn4c(nc3C=C1CCC1C2CC[C@@]2(C)[C@H]1CC[C@@]2(O)C#N)nc1ccccc14 (stereo not given in full) | inactive
CC(=O)OCC1=C(C(=O)O)N2C(=O)[C@@H](NC(=O)CCC[C@@H](N)C(=O)O)[C@H]2SC1 | inactive
CCCN(CCC)[C@H]1CCc2c(F)ccc(O)c2C1 | inactive
CN1CCc2cc(O)cc3c2[C@H]1Cc1ccc(O)c(O)c1-3 | inactive
Cc1sc2ccccc2c1CC1=NCCN1 | inactive
CC(C)(C)c1cc(C=C(C#N)C#N)cc(C(C)(C)C)c1O | inactive
CCn1cnc2c(Nc3cccc(Cl)c3)nc(N[C@@H]3CCCC[C@@H]3N)nc21 | inactive
CCOC(=O)c1ncn2c1[C@@H]1CCCN1C(=O)c1cc(OC)ccc1-2 | inactive
CC(=O)c1c(O)c(C)c(O)c(Cc2c(O)c3c(c(C(=O)/C=C/c4ccccc4)c2O)OC(C)(C)C=C3)c1O | inactive
CN1CC[C@@]2(C)c3cc(OC(=O)Nc4ccccc4)ccc3N(C)[C@@H]12 | inactive
Nc1ccc(CCN2CCN(c3cccc(C(F)(F)F)c3)CC2)cc1 | inactive
COc1ccc2[nH]cc(CCN)c2c1 | inactive
Oc1ccc2c3c1O[C@H]1c4[nH]c5ccccc5c4C[C@@]4(O)C(C2)N(CC2CC2)CCC314 (stereo not given in full) | inactive
CC(C)(O)[C@@H]1C2OC(=O)[C@@H]1[C@]1(O)C[C@H]3O[C@]34C(=O)O[C@H]2[C@]14C (tested in a mixture with another compound) | inactive
CN1CC[C@@]2(C)c3cc(O)ccc3N(C)C12 (stereo not given in full) | inactive

Reference: PubChem BioAssay (NCATS)
